# Rows were chosen to be rich in hits. Some 21% of all compounds tested hit in one or more screens of this group.
# Pf growth 48h: Primary qHTS for delayed death inhibitors of the malarial parasite plastid, 48 hour incubation; P. falciparum luciferase growth in erythrocytes, 48 h; actives 5.9% (n = 310,000); Potency, µM (doses to about 28.7 µM), for inactives: top-dose activity change, negative = inhibition, usual class: inhibitors; note: potency is the fitted concentration of half-maximal effect; % is set by controls: 0 for no effect and ±100 for the full control effect
#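 Erythrocytes infected with P. falciparum carrying an integrated firefly luciferase reporter (2% hematocrit, 0.1% parasitemia final) were exposed to compounds in RPMI 1640 with 0.5% Albumax at 37 C, 5% CO2. Growth inhibition was scored as reduced luminescence.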
# CHX counter: Cycloheximide Counterscreen for Small Molecule Inhibitors of Shiga Toxin; cell reporter, cycloheximide protein synthesis inhibition counterscreen; max response, %; actives 12% (n = 300,000); AID 2314, 2010; in the data active = max response mostly above about 13%, no sharp cut-off; inactive = mostly below about 14%; note: read at 38.3 µM for the half of the compounds with a filed dose; 0% is about no effect
# HCMV inh: qHTS Assay for inhibitors of the human cytomegalovirus (HCMV) | HFF cells, HCMV-luciferase reporter, 72 h; stronger effect = lower value | activity change, negative = inhibition, % at 57.5 µM | actives 4.5% (n = 410,000); in the data active = activity change below about -60%; inconclusive = no clear call, values can overlap the other calls; inactive = above about -39%; note: % is set by controls: 0 for no effect and ±100 for the full control effect
#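 Two-dose cell screen: HFF monolayers treated with compounds and infected with luciferase-expressing HCMV at 1 PFU/cell, 72 h at 37C, then lysed for luciferase measurement.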
# Shiga toxin inh: A qHTS for Small Molecule Inhibitors of Shiga Toxin; actives 9.2% (n = 290,000); AID 2315, 2010; inhibition, % at 38.7 µM; Vero cells, Shiga toxin protein synthesis inhibition reporter; in the data active = inhibition mostly above about 28%, no sharp cut-off; inactive = mostly below about 43%; note: 0% is about no effect
# HCV inhibitor: qHTS Assay for Inhibitors of Hepatitis C Virus (HCV) | Huh7.5.1 HCVcc-Cre infection, luciferase reporter, 44 h | Potency, µM (doses to about 41.8 µM), for inactives: top-dose activity change, negative = inhibition, actives largely listed as inhibitors | actives 3.4% (n = 340,000) | AID 651820, 2012; note: potency is the fitted concentration of half-maximal effect; % is set by controls: 0 for no effect and ±100 for the full control effect
#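 Cells seeded at 1,000/well and cultured 4 h, then compounds added followed by HCVcc-Cre virus (~0.5 moi). After 44 h further culture, luciferase substrate was added, plates held 15 min at room temperature, and luminescence read for 15 sec.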
# Pf growth 96h: Primary qHTS for delayed death inhibitors of the malarial parasite plastid, 96 hour incubation; P. falciparum luciferase reporter growth, 96 h; Potency, µM (top dose mostly 28.7 µM), without a hit: top-dose activity change, negative = inhibition, most hits filed as inhibitors; actives 6.9% (n = 320,000); AID 504834, 2011; note: potency is the fitted concentration of half-maximal effect; % is set by controls: 0 for no effect and ±100 for the full control effect
#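 Two-generation exposure (96 h) targets delayed-death phenotype. Reporter parasites carrying integrated firefly luciferase, in red cells at 2% hematocrit and 0.05% parasitemia final, kept at 37 C, 5% CO2; luminescence loss indicates inhibition.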
# * marks the source's active call; other numbers are inactive results; ? = inconclusive; · = not tested or not shown; + = active, no number; [ ] = another dose, or the depositor's remark. Unless noted, calls come from the whole dose curve; as a rule, active = well fitted inhibition curve with a large enough effect; inconclusive = small, poorly fitted or top-dose-only effect, or another doubt; inactive = no such curve, though single readings can be large or run the other way.
SMILES,Pf growth 48h,CHX counter,HCMV inh,Shiga toxin inh,HCV inhibitor,Pf growth 96h
COc1ccc(C(CNC(=O)c2ccc(S(=O)(=O)N(C)C)cc2)N(C)C)cc1 (centres undefined),-0.6%,-0.9,39.4,14.3,-4.7%,19.9%
Cc1ccc(C(=O)OCC(=O)NC2CCCCC2)o1,-0.9%,15.0*,4.2,31.0,5.1%,42.8%
N#Cc1cc2ccccc2nc1N,18.3%,-2.4,36.4,9.0,15.9%,16.4%
COC(=O)c1sc(C(C)(C)C)cc1CSc1ccccc1,-13.2%,-0.6,8.5,-4.0,6.1%,-29.7%
Cc1ccccc1C(=O)NCCCNC(=O)c1ccco1,9.3%,5.7,2.6,-4.4,22.1%,2.6%
COc1cccc(OCC(Cn2c(C)nc3ccccc32)OC(C)=O)c1 (centres undefined),-7.7%,-3.8,-69.9*,15.8,?,-21.5%
CCC(CC)C(=O)Nc1cccc(C(=O)Nc2ccc(S(N)(=O)=O)cc2)c1,-5.3%,-4.5,-29.1,-5.9,-24.3%,-0.6%
CC1=NN(C(=O)COc2ccc(C)c(C)c2)C(O)(c2ccc(Cl)cc2)C1 (centres undefined),23.8%,-4.6,-21.2,-4.1,1.4%,26.7%
CCCS(=O)(=O)c1c(S(=O)(=O)CCC)c2c3ccccc3ccn2c1C(=O)OC,11.7µM*,-3.3,1.1,-0.5,?,44.6%
O=C(CSc1cn(CCNC(=O)c2cccs2)c2ccccc12)NC1CCCCC1,?,1.1,-12.7,11.6,?,?
O=C(O)CCNc1ccc(NCCC(=O)O)c2c1C(=O)c1ccccc1C2=O,?,-5.4,-71.9*,-18.2,-7.6%,?
CCOc1[nH]n(-c2ccccc2)c(=O)c1C=NCc1cccnc1,?,8.9,21.3,-5.7,3.8%,18.5µM*
O=C(Nc1ccccc1)N1CCc2ccccc2C1,216.3%,59.6*,111.2,+,4.8%,58.0%
CCC(=O)c1ccc(N2CCN(C(=O)c3ccccc3F)CC2)c(F)c1,28.5%,20.3,19.5,-4.7,?,-0.4%
CCOC(=O)CNC(=O)c1cc2c(=O)n3cccc(C)c3nc2n1C,·,·,-35.1,·,·,·
COc1ccc2c(c1)O[C@H](c1ccc3c(c1)OCO3)[C@@H](OC(=O)Nc1cc(OC)c(OC)c(OC)c1)C2=O,?,-3.7,·,-12.6,7.8%[8.37 µM],?
Cc1ccc(-c2nc3ccc(Br)cn3c2Cc2ccsc2)cc1,·,·,97.4,·,·,·
COc1ccc(N(CC(=O)N2CCN(c3ccccc3)CC2)S(=O)(=O)c2ccccc2)cc1,·,·,6.1,·,·,·
N#Cc1cnc(Sc2ccccc2)nc1,?,-2.1,53.9,-11.3,1.8%,0.0329µM*
COc1ccc(-n2c(=O)c3ccc(C(=O)NCc4ccc(C)cc4)cc3n(CC(=O)Nc3ccc(F)cc3)c2=O)cc1,·,·,-19.9,·,·,·
O=C(C[n+]1ccccc1)N/N=C/c1cc(Br)ccc1O,·,-0.5,18.5,-1.5,-7.4%,4.15µM*
Cc1ccc(O)c(C(=O)c2cnn(-c3ccccc3)c2)c1,96.8%,26.9*,51.6,108.4*,?,·
Cc1nc(NC(=O)c2ccccc2)sc1-c1csc(Nc2ccc(Cl)cc2Cl)n1,10.4µM*,15.2,·,56.0,·,3.29µM*
COC(=O)c1sc(NC(=O)c2ccc(C)o2)nc1C,229.9%,46.6*,14.8,147.3*,8.1%,?
Nn1c(-c2cccc(O)c2)nnc1-c1cccc(O)c1,·,·,37.5,·,24.5%,·
Cc1nn(C(=O)CCCC(=O)NCc2ccccc2)c2ccccc12,23.4%,2.5,-21.9,-6.0,22.4µM*,?
Cc1ccc(NC(=O)Cn2cccc2)cc1Cl,23.6%,8.5,-33.1,-1.0,-2.2%,?
Cc1cccc(-c2nc(SCC(=O)NCC3CCCO3)c3c(=O)n(C)c(=O)n(C)c3n2)c1 (centres undefined),·,·,8.9,·,·,·
CCOC(=O)c1cc(-c2ccc(OC)cc2)n(CCC(=O)Nc2cccc(C(C)=O)c2)c1C,·,·,-28.7,·,·,·
Cc1ccccc1NC(=O)c1c(NC(=O)C(C)Oc2cccc(Cl)c2)sc2c1CCCC2 (centres undefined),·,·,31.8,·,·,·

# High-throughput results as filed in PubChem BioAssay.
